# Bioassay records from PubChem.
# Compounds with a hit are over-represented: about 1.5% of the library has one in this group of screens.
# BRCA1 expr up: BRCA1 expression activation | MCF7-BRCA1-FFLuc reporter, luminescence, 48 h; response scale: scaled: vehicle 0%, 10 µM genistein 100% | Potency, µM (series often up to 46.1 µM), without a hit: at the highest dose activation, usual class: activators | actives 1.1% (n = 380,000) | AID 624202; also: potency is read from the fitted curve at half-maximal effect; nearly all actives have a fitted effect of over 80% in size
#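 First, MCF7-BRCA1-FFLuc cells (2000/well) attach for 2 h; next, compounds are pin-added and incubated 48 h at 37 °C; finally, luciferase reagent is added and luminescence read after 15 min.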
# mIDH1 inhibitor: blocks human mutant IDH1 R132H enzyme. Potency, µM (doses to about 76.6 µM), without a hit: at the top dose activity change, negative = inhibition, hits mostly inhibitors. O75874. IDH1-R132H enzyme, NADPH consumption, diaphorase/resazurin fluorescence. AID 602179. actives 0.093% (n = 390,000); also: potency is read from the fitted curve at half-maximal effect; % is scaled to controls: 0 for no effect and ±100 for the full control effect; nearly all actives have a fitted effect of over 65% in size
# Target sequence (O75874 whole entry R132H, stated change not applied): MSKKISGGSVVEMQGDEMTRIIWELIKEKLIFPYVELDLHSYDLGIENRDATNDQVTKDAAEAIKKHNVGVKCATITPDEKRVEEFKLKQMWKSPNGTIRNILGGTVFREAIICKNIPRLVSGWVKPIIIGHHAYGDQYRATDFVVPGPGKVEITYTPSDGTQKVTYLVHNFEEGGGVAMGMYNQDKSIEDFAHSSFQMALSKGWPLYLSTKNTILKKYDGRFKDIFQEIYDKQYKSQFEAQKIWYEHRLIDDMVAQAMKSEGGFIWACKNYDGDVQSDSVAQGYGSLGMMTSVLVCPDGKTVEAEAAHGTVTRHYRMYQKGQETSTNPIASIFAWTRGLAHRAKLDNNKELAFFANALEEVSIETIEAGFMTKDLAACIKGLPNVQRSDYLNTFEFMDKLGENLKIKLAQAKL
#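 IDH1-R132H (0.5 ug/mL) preincubated 30 min with compound, then NADPH (0.016 mM) and alpha-KG (2 mM) added; 80 min at RT, pH 7.5. Remaining NADPH coupled via diaphorase/resazurin to fluorescence (540/590 nm); concentration-response curves normalized to no-enzyme control.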
# gsp agonist: agonists of gsp mutant (McCune-Albright syndrome). AID 624287. actives 0.13% (n = 340,000). Potency, µM (titrated, usually from 76.9 µM), without a hit: top-dose activation (cAMP increase), actives largely listed as activators. gsp mutant cells, cAMP HTRF, 30 min; active = well fitted activation curve with a large enough effect; inconclusive = small, poorly fitted or top-dose-only effect, or another doubt; inactive = no such curve, though single readings can be large or run the other way; cell line not stated here;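 also: phosphodiesterase inhibitor Ro 20-1724 added with compounds to block cAMP breakdown; potency is read from the fitted curve at half-maximal effect; nearly all actives have a fitted effect of over 60% in size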
#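 Cells in DMEM/10% FBS with G418 were pretreated with compounds in DMSO plus […] (300 uM stock) for 30 min at 37C. cAMP was measured by HTRF (cAMP-d2 plus anti-cAMP antibody-K) after 30 min at room temperature.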
# IL-2 act: activators of IL-2; IL-2 activation reporter assay, cell-based qHTS; stimulated with anti-CD3/CD4/CD28 beads; in transgenic mouse T cells; activation, % (series mostly up to about 46 µM); actives 0.065% (n = 360,000); in the data active = activation above about 50%; inconclusive = mostly about 30% to 49%; also: 0% is about no effect
#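 EGFP and DsRed fluorescence is measured by plate cytometry in unstimulated transgenic mouse T cells exposed to compound for 60 minutes, then stimulated 18 hours at 37 degrees C with anti-CD3/anti-CD4 beads plus anti-CD28.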
# gsp antagonist: antagonists of gsp mutant (McCune-Albright syndrome) | gsp-mutant cells, cAMP HTRF, 30 min | Potency, µM (series often up to 76.9 µM), inactives show at the top dose activity change, negative = inhibition, hits mostly inhibitors | actives 0.4% (n = 340,000); calls by dose curve; cell line not stated here;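 also: intracellular cAMP measured with PDE inhibitor Ro 20-1724 present during compound exposure; potency is read from the fitted curve at half-maximal effect; % is scaled to controls: 0 for no effect and ±100 for the full control effect; nearly all actives have a fitted effect of over 65% in size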
#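 Cells in G418 medium, seeded 16-24 h, 37C; buffer exchange to DPBS + 1 mM CaCl2, 0.5 mM MgCl2, 0.05% BSA; cpds in DMSO + […] (300 uM stock), 30 min 37C; HTRF cAMP detection.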
# * = called active by the depositor; ? = inconclusive; . = no result shown; [ ] = remark or other dose. Unless noted, calls follow the shape of the dose curve; as a rule, active = well fitted curve in the direction sought with a large enough effect; inconclusive = small, poorly fitted or top-dose-only effect, or another doubt; inactive = no such curve, though single readings can be large; an effect the other way counts as inactive or inconclusive.
SMILES,BRCA1 expr up,mIDH1 inhibitor,gsp agonist,IL-2 act,gsp antagonist
Cc1ccc(NC(=O)CSc2ccccc2NC(=O)c2ccccc2Cl)cc1Cl,-75%,4%,-17%,1,28µM*
CC(C)C(=O)Nc1ccc(C(=O)c2ccccc2)cc1,11µM*,2%,-19%,0,-23%
COc1ccc([N+](=O)[O-])cc1NC(=O)COC(=O)Cc1cc(OC)c(OC)c(OC)c1,-6%,11%,7%,0,50µM*
COc1ccc(CCC(=O)NCc2ccccc2OC)cc1,2%,19%,?,0,3.2µM*
Cc1nc2ccc(C(=O)OCc3ccccc3Br)cc2nc1C,7.1µM*,-3%,19%,-1,2%
COc1ccc(C(=O)c2sc(Nc3ccccc3)nc2C)cc1,-10%,10%,-1%[15.4 µM],0,18%
O=C(c1ccc2c(c1)OCO2)C1CCCN(Cc2ccc(OC(F)F)cc2)C1 (configuration not stated),-7%,2%,-11%,-1,-9%
O=C1CSc2ccc(C(=O)Nc3cccc(S(=O)(=O)Nc4ccc(Br)cc4)c3)cc2N1,-98%,7%,-15%,-1,40µM*
Cc1ccc(NC(=O)Cc2cccs2)cc1Cl,11µM*,2%,1%[15.4 µM],0,7%
Cc1ccc(C(=O)c2coc3cc([N+](=O)[O-])c(O)c([N+](=O)[O-])c23)cc1,-43%,18%,-68%,0,35µM*
Cc1ccc(NC(=O)c2ccc3c(c2)nnn3C)cc1,7.1µM*,-4%,-40%,-2,14%
CN(C(=O)COc1ccccc1C(=O)Nc1ccccc1)c1ccccc1,0%,.,.,.,.
CCc1nnc(NC(=O)c2cc(C)oc2C)s1,5.6µM*,-2%,-20%,-2,2%
O=C(Cc1ccccc1)Nc1cccc(-c2nnc(-c3ccco3)o2)c1,16%,2%,-14%,-1,-1%
COc1cc2nc(N3CCCCC3)nc(NC3CCN(C)CC3)c2cc1OC,-51%,.,.,.,.
Nc1ccc(OCc2ccccc2)cc1,?,-4%,-34%,-1,6%
O=C(Nc1ccc(N2CCCC2)c(Cl)c1)c1ccc(Br)o1,4µM*,13%,-27%,-2,-9%
O=C(CCC(=O)N1CCOc2ccccc21)Nc1ccccc1Br,-9%,11%,-56%,-1,3%
CCOc1ccccc1NC(=O)c1c(NC(=O)c2cccc(C)c2)sc2c1CCCC2,.,-16%,.,.,.
COC(=O)c1sc2nc3c(cc2c1N)CCCC3,?,11%,3%[15.4 µM],-3,8%
O=C(CSc1ccccn1)Nc1ccc2c(c1)OCCO2,11µM*,6%,11%[15.4 µM],-4,-1%
CCCOc1ccc(-c2csc(N)n2)cc1[N+](=O)[O-],7.9µM*,4%,-37%,0,0%
Nc1c(-c2ccc(Cl)cc2)nnn1-c1ccccc1,7.1µM*,9%,5%,0,6%
COc1cccc2cc(-c3cn4ccc(C)cc4n3)c(=O)oc12,7.1µM*,3%,-55%,-2,4%
Nn1c(COc2ccc(Cl)cc2)nc2ccccc2c1=O,5.6µM*,-1%,4%[15.4 µM],1,2%
SMILES,BRCA1 expr up,mIDH1 inhibitor,gsp agonist,IL-2 act,gsp antagonist
COc1ccc2c(-c3cc4ccc(OCc5ccc(F)cc5)cc4oc3=O)cc(=O)oc2c1,-9%,3%,-14%,0,7%
CCCN1CNc2c(c(=O)[nH]c(=S)n2CCc2cc(Cl)ccc2Cl)C1,0%[36.9 µM],.,.,.,.
O=[n+]1c2c(n([O-])c3cc(F)c(N4CCCC4)cc31)CCCC2,54%,0%,24%,3,2%
CCOC(=O)c1sc2nc(NC(=O)C(C)(C)C)sc2c1C,3%,12%,0%,-4,32µM*
Cc1cccnc1C(NC(=O)C1CCN(Cc2ccc(Oc3ccccc3)cc2)CC1)c1ccccc1 (configuration not stated),-67%,.,.,-1,.
Cc1sc(NC(=O)C2CCCCC2)c(C#N)c1-c1ccccc1,7.1µM*,6%,-3%,-1,-21%
CC(=O)c1ccc(NC(=O)Nc2sc3nc4n(c(=O)c3c2C)CCC(C)CC4)cc1 (configuration not stated),.,-7%,.,.,.
O=c1c(N2CCCCC2)coc2ccccc12,8.9µM*,-3%,8%,-2,-1%
COc1cc(N2C(=O)C=CC2=O)ccc1N1C(=O)C=CC1=O,-97%,2%,0%,-7,50µM*
Cc1ccc(SCC(=O)Nc2ccc(-c3nc4ccccc4[nH]3)cc2)cc1,3.5µM*,0%,-3%[15.4 µM],-1,2%
COc1ccc(-n2c3c(cc(-c4nc(-c5ccc(C)cc5)cs4)c2=O)C(=O)CC(C)(C)C3)cc1,.,-6%,.,.,.
Clc1cccc(-c2nc3ccc(Cl)cn3c2Cc2ccsc2)c1,13µM*,.,.,0,.
CN(C)CCCCCCNc1cc(N2CCN(C)CC2)ncn1,2%,.,.,.,.
COc1ccc(C(=O)c2ccccc2O)c(O)c1,19%,13%,.,0,-8%
Cc1cc2ncc(-c3ccccc3)nc2cc1C,?,6%,12%,0,-14%
Cc1ccc(CC(=O)O/N=C(\N)c2ccccn2)cc1,?,-10%,27%,-3,-2%
CCC(=O)N1CCN(c2ccc(NC(=O)c3cc4ccccc4o3)cc2Cl)CC1,-92%,28%,6%,-1,20µM*
CCOc1ccc(CNc2ccc3c(c2)ncn3C)cc1,65%,13%,-24%,-2,-2%
O=C(CSc1nnc(NC(=O)c2ccccc2F)s1)NCC1CCCO1 (configuration not stated),13µM*,7%,?,-2,-11%
COc1cccc2cc(NC(=O)C3CCCCC3)c(=O)oc12,6.3µM*,-3%,?,-1,7%
COc1ccc(-c2onc(C)c2C)cc1S(=O)(=O)N(C)Cc1ccccc1,.,5%,.,.,.
CCOc1ccc(/C=N/Nc2ccccn2)cc1OC,11µM*,0%,17%[15.4 µM],2,-8%
CNc1nn(-c2cccc(Cl)c2)nc1N,10µM*,-3%,-12%,-2,-16%
O=C(Nc1ccccc1Cl)c1ccccc1Cl,44%,3%,-2%,-1,2%
